Test results taken from PubChem BioAssay (EPA / NIEHS).
Active and inactive are the calls of the source. Rule for the calls: active = hit-call score of the fitted dose curve at least 0.9, where 1 is the maximum; inactive = score below 0.9.

Experiments:
[1] = molecular target: Bile acid receptor (Homo sapiens) (UniProt Q96RI1); test: ATG_IR1_CIS: Attagene CIS-FACTORIAL HepG2 Assay for human Nuclear Receptor Subfamily 1 Group H Member 4 (NR1H4), IR1 submotif (AID 2282946); settings: IR1 reporter transcription, actives raise or lower the signal
Method in brief: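 HepG2 cells transiently transfected with multiplexed cis-element reporter units read endogenous transcription factor activity. After 24 h compound exposure, reporter mRNA was quantified by RT-PCR, fluorescent labelling, HpaI digestion and capillary electrophoresis; bidirectional fitting versus DMSO baseline.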

[2] = ATG_GRE_CIS: Attagene CIS-FACTORIAL HepG2 Assay for human Glucocorticoid Response Elements (GRE) (AID 2282947); settings: HepG2 GRE cis-reporter, Attagene multiplex mRNA; actives raise or lower the signal
Method in brief: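 Multiplexed cis-reporter mRNA induction, HepG2, 24 h post-dose. RT-PCR, FAM-labelled, HpaI-digested amplicons by CE. Bidirectional fit vs DMSO.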

[3] = ATG_ISRE_CIS: Attagene CIS-FACTORIAL HepG2 Assay for human Interferon Regulatory Factor 1 (IRF1) binding to an Interferon-Stimulated Response Element (ISRE) (AID 2282948); settings: HepG2 ISRE cis-reporter (Attagene), mRNA transcription readout; actives raise or lower the signal
Method in brief: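 Read-out: fluorescent RT-PCR products resolved by capillary electrophoresis, reporting endogenous transcription factor activity via ISRE-driven reporter mRNA in transfected HepG2 cells dosed for 24 h; gain or loss fitted relative to DMSO.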

[4] = ATG_M_32_CIS: Attagene CIS-FACTORIAL HepG2 Assay for M32 Transcription Factor (Internal Marker) (AID 2282949); settings: HepG2 Attagene cis-factorial M32 reporter, mRNA; actives raise or lower the signal;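 note: background control marker of the multiplexed CIS panel rather than a real target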
Method in brief: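 Using DMSO as baseline, bidirectional curve fits were applied to reporter mRNA signals. These came from transiently transfected HepG2 cells exposed for 24 h, with RNA analysed by RT-PCR, FAM primer extension, HpaI digestion and CE.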

[5] = ATG_M_06_CIS: Attagene CIS-FACTORIAL HepG2 Assay for M06 Transcription Factor (Internal Marker) (AID 2282950); settings: HepG2 Attagene CIS-FACTORIAL M06 internal marker reporter; actives raise or lower the signal
Method in brief: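 One of many multiplexed endpoints: HepG2 reporter mRNA after 24 h dosing, detected by RT-PCR and capillary electrophoresis fluorescence; gain or loss of signal analysed against DMSO.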

[6] = molecular target: Heat shock factor protein 1 (Homo sapiens) (UniProt Q00613); test: ATG_HSE_CIS: Attagene CIS-FACTORIAL HepG2 Assay for human Heat Shock Transcription Factor 1 (HSE) (AID 2282953); settings: HepG2 HSE cis-reporter, Attagene RNA transcription; actives raise or lower the signal
Method in brief: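 Using HepG2 with transfected cis-driven reporter constructs, compound effects on endogenous factor activity are scored as reporter mRNA change at 24 h. Detection: RT-PCR, HpaI digestion, capillary electrophoresis; bidirectional fitting to DMSO.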

[7] = ATG_MRE_CIS: Attagene CIS-FACTORIAL HepG2 Assay for human Metal Responsive Element (MRE) (AID 2282954); settings: HepG2 MRE cis-reporter transcription, Attagene multiplex; actives raise or lower the signal
Method in brief: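 Multiplexed cis-reporter assay in human HepG2 liver cells, 24 h incubation with test chemical. Reporter transcripts measured by RT-PCR and capillary electrophoresis; values from bidirectional curve fitting versus DMSO.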

[8] = ATG_PBREM_CIS: Attagene CIS-FACTORIAL HepG2 Assay for human Phenobarbital-responsive Enhancer Module (PBREM) (AID 2282955); settings: HepG2 PBREM cis-reporter, Attagene multiplexed transcription; actives raise or lower the signal
Method in brief: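 Transfected liver-derived HepG2 cells exposed 24 h; PBREM reporter transcript quantified via RT-PCR and capillary electrophoresis, with activity in either direction referenced to DMSO.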

[9] = molecular target: Paired box protein Pax-6 (Homo sapiens) (UniProt P26367); test: ATG_Pax6_CIS: Attagene CIS-FACTORIAL HepG2 Assay for human Paired Box 6 (PAX6) (AID 2282956); settings: HepG2 CIS-FACTORIAL PAX6 reporter transcription, RNA readout; actives raise or lower the signal
Method in brief: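 Readout: reporter transcript fluorescence after RT-PCR and capillary electrophoresis. Cells: HepG2, transiently transfected with cis-regulated MRTUs. Exposure 24 h. Gain or loss of signal fitted bidirectionally relative to DMSO.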

[10] = ATG_PXRE_CIS: Attagene CIS-FACTORIAL HepG2 Assay for human Pregnane X Receptor Element (PXRE) (AID 2282957); settings: HepG2 Attagene CIS-FACTORIAL PXRE reporter, mRNA; actives raise or lower the signal
Method in brief: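 Using HepG2 transfected with multiple reporter transcription units, endogenous factor-driven transcription was scored as reporter mRNA after 24 h exposure.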

[11] = ATG_PPRE_CIS: Attagene CIS-FACTORIAL HepG2 Assay for human Peroxisome Proliferator-activated Response Element (PPRE) (AID 2282958); settings: HepG2 PPRE cis-element reporter, Attagene transcription factor profiling; actives raise or lower the signal
Method in brief: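 Measured endpoint: PPRE-controlled reporter mRNA, detected by RT-PCR and capillary electrophoresis fluorescence, from transiently transfected HepG2 cells 24 h after dosing. Curves fitted in both directions using DMSO baseline.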

[12] = ATG_RORE_CIS: Attagene CIS-FACTORIAL HepG2 Assay for human RAR-related Orphan Receptor Element (RORE) (AID 2282959); settings: HepG2 Attagene cis-factorial RORE reporter, mRNA; actives raise or lower the signal
Method in brief: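 Transiently transfected HepG2 reporter cells were treated 24 h. Reporter transcripts were detected by RT-PCR and capillary electrophoresis, with bidirectional fitting against DMSO.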

[13] = ATG_Sox_CIS: Attagene CIS-FACTORIAL HepG2 Assay for human SRY-box transcription factor (SOX) (AID 2282960); settings: HepG2 Attagene cis-factorial SOX reporter, mRNA; actives raise or lower the signal
Method in brief: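 Gain- or loss-of-signal endpoint, fitted bidirectionally with DMSO as negative control. Based on reporter mRNA from transfected HepG2 cells harvested 24 h post-treatment and quantified via RT-PCR and capillary electrophoresis.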

[14] = molecular target: Transcription factor Sp1 (Homo sapiens) (UniProt P08047); test: ATG_Sp1_CIS: Attagene CIS-FACTORIAL HepG2 Assay for human Specificity Protein 1 (Sp1) (AID 2282961); settings: HepG2 Sp1 cis-reporter transcription, actives raise or lower the signal
Method in brief: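 Endpoint reflects endogenous Sp1 transcriptional activity, not an exogenous fusion protein: HepG2 cells with transfected cis-regulated reporters, 24 h dosing, RT-PCR/capillary electrophoresis mRNA read-out, DMSO-normalised bidirectional fit.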

[15] = ATG_SREBP_CIS: Attagene CIS-FACTORIAL HepG2 Assay for human Sterol Regulatory Element Binding (SREBP) (AID 2282962); settings: HepG2 Attagene cis-factorial SREBP reporter, mRNA; actives raise or lower the signal
Method in brief: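 Readout: fluorescent reporter-transcript peaks resolved by capillary electrophoresis after RT-PCR. Cells were human HepG2 carrying transfected cis-promoter reporter constructs, dosed for 24 h. Gain or loss of signal was fitted against DMSO controls.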

[16] = molecular target: Signal transducer and activator of transcription 3 (Homo sapiens) (UniProt P40763); test: ATG_STAT3_CIS: Attagene CIS-FACTORIAL HepG2 Assay for human Signal Transducer and Activator of Transcription 3 (STAT3) (AID 2282963); settings: HepG2, Attagene cis-factorial STAT3 reporter transcription; actives raise or lower the signal
Method in brief: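 Cis-factorial format: endogenous transcription factors in HepG2 drive transfected reporter units. After 24 h treatment, reporter RNA was reverse-transcribed, amplified, FAM-labelled and HpaI-digested before CE analysis; activity scored in both directions against DMSO.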

[17] = ATG_TA_CIS: Attagene CIS-FACTORIAL HepG2 Assay for human TA Basal Promoter (AID 2282964); settings: HepG2 Attagene CIS-factorial TA basal promoter reporter; actives raise or lower the signal
Method in brief: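 Transient MRTU transfection of HepG2 preceded 24 h compound exposure. Reporter mRNA levels were then read by RT-PCR with capillary electrophoresis, and this background-control endpoint was fitted bidirectionally to DMSO.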

[18] = ATG_TCF_b_cat_CIS: Attagene CIS-FACTORIAL HepG2 Assay for human T-Cell-Factor with beta-catenin (TCF/b-cat) (AID 2282965); settings: HepG2 TCF/beta-catenin cis-reporter transcription, actives raise or lower the signal
Method in brief: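 Endogenous transcription factor activity is captured through cis-promoter reporter constructs transiently introduced into human HepG2 liver cells. Induced reporter mRNA is measured after 24 h and fitted bidirectionally relative to DMSO.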

[19] = molecular target: Hepatocyte nuclear factor 6 (Homo sapiens) (UniProt Q9UBC0); test: ATG_HNF6_CIS: Attagene CIS-FACTORIAL HepG2 Assay for human Hepatocyte Nuclear Factor 6 (HNF6) (AID 2282952); settings: HepG2 Attagene cis-factorial HNF6 reporter transcription; actives raise or lower the signal
Method in brief: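 Using cis-element reporters in HepG2 liver cells, the assay tracks endogenous factor-driven transcription 24 h post-dosing. Signal comes from 6-FAM-labelled, HpaI-digested RT-PCR fragments, with gain or loss scored against DMSO.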

[20] = molecular target: Hypoxia-inducible factor 1-alpha (Homo sapiens) (UniProt Q16665); test: ATG_HIF1a_CIS: Attagene CIS-FACTORIAL HepG2 Assay for human Hypoxia Inducible Factor 1 (HIF1A) (AID 2282951); settings: HepG2 Attagene cis-factorial HIF1a reporter transcription; actives raise or lower the signal
Method in brief: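 Dosed 24 h, transfected HepG2 cells yielded total RNA whose reporter transcripts were RT-PCR-amplified and sized by capillary electrophoresis using fluorescent labelling; DMSO defined baseline, with gain and loss of signal both fitted.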

Measured: AC50

Sequence of Paired box protein Pax-6 (Homo sapiens) (P26367 whole entry, looked up): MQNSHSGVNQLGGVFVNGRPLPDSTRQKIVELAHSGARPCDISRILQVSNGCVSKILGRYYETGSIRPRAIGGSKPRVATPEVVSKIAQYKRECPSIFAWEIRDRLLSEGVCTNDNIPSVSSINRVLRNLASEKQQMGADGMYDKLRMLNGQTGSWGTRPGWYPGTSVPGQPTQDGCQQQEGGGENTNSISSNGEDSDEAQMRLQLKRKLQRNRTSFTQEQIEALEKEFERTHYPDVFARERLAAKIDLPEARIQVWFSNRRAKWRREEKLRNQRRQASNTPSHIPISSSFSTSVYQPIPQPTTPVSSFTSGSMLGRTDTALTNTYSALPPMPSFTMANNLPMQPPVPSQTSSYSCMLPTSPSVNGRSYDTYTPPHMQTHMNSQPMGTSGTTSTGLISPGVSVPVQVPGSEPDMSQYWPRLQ
Sequence of Bile acid receptor (Homo sapiens) (Q96RI1 whole entry, looked up): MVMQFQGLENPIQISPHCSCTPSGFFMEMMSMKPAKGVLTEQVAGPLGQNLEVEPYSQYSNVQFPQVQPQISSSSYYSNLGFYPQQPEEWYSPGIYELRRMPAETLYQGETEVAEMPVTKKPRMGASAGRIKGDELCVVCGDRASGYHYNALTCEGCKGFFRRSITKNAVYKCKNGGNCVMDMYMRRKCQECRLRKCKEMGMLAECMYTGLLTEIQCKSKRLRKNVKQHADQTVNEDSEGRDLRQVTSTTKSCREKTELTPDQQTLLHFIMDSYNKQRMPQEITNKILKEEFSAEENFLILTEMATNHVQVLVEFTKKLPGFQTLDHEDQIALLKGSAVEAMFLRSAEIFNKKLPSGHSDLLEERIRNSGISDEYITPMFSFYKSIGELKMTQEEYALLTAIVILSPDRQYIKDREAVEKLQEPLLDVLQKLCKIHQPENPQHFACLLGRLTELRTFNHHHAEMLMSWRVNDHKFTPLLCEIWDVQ
Sequence of Hepatocyte nuclear factor 6 (Homo sapiens) (Q9UBC0 whole entry, looked up, the tested form may be a part): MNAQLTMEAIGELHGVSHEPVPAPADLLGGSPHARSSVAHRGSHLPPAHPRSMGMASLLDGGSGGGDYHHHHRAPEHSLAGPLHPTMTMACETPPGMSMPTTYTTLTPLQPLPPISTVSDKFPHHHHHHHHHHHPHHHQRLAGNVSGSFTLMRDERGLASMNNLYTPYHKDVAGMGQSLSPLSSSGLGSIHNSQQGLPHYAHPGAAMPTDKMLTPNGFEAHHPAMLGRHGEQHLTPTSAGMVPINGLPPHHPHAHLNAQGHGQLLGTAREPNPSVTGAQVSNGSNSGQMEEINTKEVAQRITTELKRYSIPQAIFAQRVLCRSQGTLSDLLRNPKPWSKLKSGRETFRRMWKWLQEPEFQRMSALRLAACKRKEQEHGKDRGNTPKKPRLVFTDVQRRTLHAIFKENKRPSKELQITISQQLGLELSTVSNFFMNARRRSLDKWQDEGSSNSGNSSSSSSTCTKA
Sequence of Signal transducer and activator of transcription 3 (Homo sapiens) (P40763 whole entry, looked up): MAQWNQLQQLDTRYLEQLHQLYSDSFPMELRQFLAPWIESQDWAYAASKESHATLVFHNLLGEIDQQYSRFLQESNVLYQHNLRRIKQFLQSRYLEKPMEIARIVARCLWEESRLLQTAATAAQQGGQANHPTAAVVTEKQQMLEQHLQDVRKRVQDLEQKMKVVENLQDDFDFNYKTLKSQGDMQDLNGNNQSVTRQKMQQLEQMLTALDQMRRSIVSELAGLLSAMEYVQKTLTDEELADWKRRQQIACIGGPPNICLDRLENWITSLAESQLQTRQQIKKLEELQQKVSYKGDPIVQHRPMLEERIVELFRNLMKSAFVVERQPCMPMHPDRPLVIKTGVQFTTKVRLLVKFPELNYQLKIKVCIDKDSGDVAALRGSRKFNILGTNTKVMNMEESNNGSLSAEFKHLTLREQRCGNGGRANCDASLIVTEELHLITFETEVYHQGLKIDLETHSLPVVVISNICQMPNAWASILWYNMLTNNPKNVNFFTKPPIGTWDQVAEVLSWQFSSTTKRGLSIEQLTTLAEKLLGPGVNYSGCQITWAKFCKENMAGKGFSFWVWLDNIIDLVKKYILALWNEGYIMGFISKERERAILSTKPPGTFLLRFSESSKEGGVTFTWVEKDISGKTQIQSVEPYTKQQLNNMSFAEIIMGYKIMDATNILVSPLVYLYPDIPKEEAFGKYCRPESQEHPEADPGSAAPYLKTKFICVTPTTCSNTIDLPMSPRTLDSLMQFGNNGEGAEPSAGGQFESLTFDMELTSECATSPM
Sequence of Transcription factor Sp1 (Homo sapiens) (P08047 whole entry, looked up, the tested form may be a part): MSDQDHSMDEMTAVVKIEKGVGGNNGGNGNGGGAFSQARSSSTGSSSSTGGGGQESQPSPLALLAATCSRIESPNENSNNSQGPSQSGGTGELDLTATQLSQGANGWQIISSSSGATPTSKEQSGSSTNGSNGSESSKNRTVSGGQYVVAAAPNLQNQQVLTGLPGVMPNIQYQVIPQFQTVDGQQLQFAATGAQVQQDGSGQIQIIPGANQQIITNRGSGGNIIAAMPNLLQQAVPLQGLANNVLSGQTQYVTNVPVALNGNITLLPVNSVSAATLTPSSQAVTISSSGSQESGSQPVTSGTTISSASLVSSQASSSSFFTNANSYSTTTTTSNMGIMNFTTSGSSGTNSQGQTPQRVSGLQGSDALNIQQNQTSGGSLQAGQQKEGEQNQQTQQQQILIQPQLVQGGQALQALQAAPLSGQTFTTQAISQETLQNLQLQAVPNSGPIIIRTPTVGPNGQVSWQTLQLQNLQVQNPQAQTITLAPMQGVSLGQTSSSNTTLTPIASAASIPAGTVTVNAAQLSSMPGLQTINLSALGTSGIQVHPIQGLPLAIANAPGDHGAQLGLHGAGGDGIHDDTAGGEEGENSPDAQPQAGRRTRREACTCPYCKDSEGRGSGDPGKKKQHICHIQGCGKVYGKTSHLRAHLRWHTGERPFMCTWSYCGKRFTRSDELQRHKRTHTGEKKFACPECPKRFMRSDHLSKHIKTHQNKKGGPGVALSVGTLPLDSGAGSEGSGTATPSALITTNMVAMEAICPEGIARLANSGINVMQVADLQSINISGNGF
Sequence of Heat shock factor protein 1 (Homo sapiens) (Q00613 whole entry, looked up): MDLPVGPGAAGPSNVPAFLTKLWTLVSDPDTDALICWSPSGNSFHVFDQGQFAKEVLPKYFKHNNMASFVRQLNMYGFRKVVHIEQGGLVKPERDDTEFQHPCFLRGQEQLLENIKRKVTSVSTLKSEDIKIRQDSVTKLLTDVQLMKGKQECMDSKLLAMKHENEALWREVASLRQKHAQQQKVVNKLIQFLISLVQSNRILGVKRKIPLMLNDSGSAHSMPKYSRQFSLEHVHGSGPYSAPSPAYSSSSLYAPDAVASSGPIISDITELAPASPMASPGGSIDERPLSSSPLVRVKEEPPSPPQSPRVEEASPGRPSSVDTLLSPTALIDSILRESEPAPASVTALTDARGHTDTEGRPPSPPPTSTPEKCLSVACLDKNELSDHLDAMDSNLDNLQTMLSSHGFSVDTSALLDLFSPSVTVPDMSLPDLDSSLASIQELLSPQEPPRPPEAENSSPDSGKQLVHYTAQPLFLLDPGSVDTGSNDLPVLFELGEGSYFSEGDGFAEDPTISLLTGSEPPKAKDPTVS
Sequence of Hypoxia-inducible factor 1-alpha (Homo sapiens) (Q16665 whole entry, looked up): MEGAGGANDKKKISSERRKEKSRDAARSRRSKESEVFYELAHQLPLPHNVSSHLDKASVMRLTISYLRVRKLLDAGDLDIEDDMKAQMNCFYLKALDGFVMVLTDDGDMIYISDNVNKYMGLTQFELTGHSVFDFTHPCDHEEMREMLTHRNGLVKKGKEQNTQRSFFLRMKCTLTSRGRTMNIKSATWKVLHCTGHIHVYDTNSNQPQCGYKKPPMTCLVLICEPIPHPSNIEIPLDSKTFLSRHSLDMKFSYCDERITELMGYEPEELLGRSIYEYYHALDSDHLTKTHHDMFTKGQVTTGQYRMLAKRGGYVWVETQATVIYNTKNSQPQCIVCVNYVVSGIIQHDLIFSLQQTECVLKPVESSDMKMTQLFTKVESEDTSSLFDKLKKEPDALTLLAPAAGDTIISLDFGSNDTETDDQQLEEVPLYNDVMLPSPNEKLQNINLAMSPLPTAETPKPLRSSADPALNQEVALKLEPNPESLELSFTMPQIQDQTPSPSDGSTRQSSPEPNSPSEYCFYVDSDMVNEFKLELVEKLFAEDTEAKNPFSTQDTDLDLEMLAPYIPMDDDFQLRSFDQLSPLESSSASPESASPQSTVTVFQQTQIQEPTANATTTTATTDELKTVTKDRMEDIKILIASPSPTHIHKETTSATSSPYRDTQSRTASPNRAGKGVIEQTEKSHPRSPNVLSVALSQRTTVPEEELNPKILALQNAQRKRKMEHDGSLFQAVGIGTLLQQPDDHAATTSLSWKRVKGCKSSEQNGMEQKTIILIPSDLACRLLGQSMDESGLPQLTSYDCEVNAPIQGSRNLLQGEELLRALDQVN

Cc1c(Cl)c(=O)oc2cc(O)ccc12
active: [8] 37.3 µM | [10] 70.3 µM | [14] 26.8 µM | [15] 120 µM
not listed: [19] | [20]
inactive: all other assays above

CC1=CCC2C(C1)C2(C)C (centres undefined)
active: [10] 6.95 µM
not listed: [20]
inactive: all other assays above

COc1cc(C(C)(C)C)c(O)c(C(C)(C)C)c1
active: [1] 69.8 µM | [10] 2.09 µM
not listed: [4] | [8]
inactive: all other assays above

COC(=O)C1=C(C)NC(C)=C(C(=O)OCCN(C)Cc2ccccc2)C1c1cccc([N+](=O)[O-])c1 (centres undefined)
active: [3] 26.2 µM | [6] 54.6 µM | [7] 19.8 µM | [8] 0.238 µM | [9] 20.5 µM
not listed: [10] | [15] | [19] | [20]
inactive: all other assays above

CC1(C)CCC(C)(C)c2cc(C(=O)Nc3ccc(C(=O)O)cc3)ccc21
inactive: [2] | [5] | [19] | [8] | [13] | [14] | [15] | [16]
active: [1] 4.75 µM | [3] 100 µM | [20] 55.1 µM | [6] 157 µM | [7] 74.5 µM | [9] 85 µM | [10] 53.9 µM | [11] 43.7 µM | [12] 32.7 µM | [17] 27.7 µM | [18] 48.2 µM

CC(CC(C)(C)C)CC(C)(C)CC(C)(C)C (centres undefined)
not listed: [17] | [18] | [20]
inactive: all other assays above

CCCCNC(=O)NS(=O)(=O)c1ccc(C)cc1
not listed: [8] | [12] | [20]
inactive: all other assays above
